Screens from PubChem BioAssay.
Pin1 inh = qHTS Assay to Find Inhibitors of Pin1. Pin1 FP peptide displacement, HiFluor488, 10 min. AID 504891, 2011. hit rate 0.009% among 390,000. Potency, µM (series often up to 115 µM), hits mostly inhibitors. Peptidyl-prolyl cis-trans isomerase NIMA-interacting 1 (Homo sapiens), Q13526; active = well fitted inhibition curve with a large enough effect in the polarisation, with a control signal flat, not every such curve was filed as active; inconclusive = small, poorly fitted or top-dose-only effect, or effect the other way, or a change in a side signal; inactive = no such curve, though single readings can be large or run the other way; the % refers to the polarisation
Target sequence (Q13526 whole entry, looked up): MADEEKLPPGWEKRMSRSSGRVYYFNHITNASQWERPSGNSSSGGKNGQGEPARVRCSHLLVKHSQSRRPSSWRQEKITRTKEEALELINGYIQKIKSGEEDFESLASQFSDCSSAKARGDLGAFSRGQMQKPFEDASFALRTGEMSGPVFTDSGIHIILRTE
GLS inhibitor = qHTS for Inhibitors of Glutaminase (GLS) | hit rate 0.21% among 410,000 | AID 624170, 2012 | Potency, µM (doses to about 45.5 µM), most hits filed as inhibitors | GLS enzymatic activity, qHTS titration
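Compounds were pin-transferred onto hKGA, after which L-glutamine (1 mM solution) and a detection mix of glutamate oxidase, HRP and Amplex Red were added. Initial and 30 min RT fluorescence reads were collected.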
B2AR arrestin = qHTS assay of beta-arrestin-biased ligands of beta2-adrenergic receptor; Beta-2 adrenergic receptor (Homo sapiens), P07550; beta-arrestin recruitment to beta2AR, cell-based reporter; Potency, µM (titrated, usually from 46.1 µM), most hits filed as activators; hit rate 0.02% among 330,000; also: nearly all actives have a fitted effect of over 65% in size
BCR signal inh = qHTS Assay to Find Inhibitors of Chronic Active B-Cell Receptor Signaling | ABC-DLBCL IkBa-CBG/CBR reporter, luminescence ratio, 4 h | Potency, µM (doses to about 46.1 µM), most hits filed as inhibitors | hit rate 0.05% among 340,000; active = well fitted inhibition curve with a large enough effect in the signal ratio, with a control signal flat, not every such curve was filed as active; inconclusive = small, poorly fitted or top-dose-only effect, or effect the other way, or a change in a side signal; the % refers to the signal ratio
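TMD8 ABC-DLBCL cells carrying doxycycline-inducible green luciferase fused to IkappaBalpha plus unfused red luciferase were exposed to compounds (up to 46 uM) for 4 hrs at 37C. Activity came from the overlap-corrected green/red luminescence ratio.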
Tb PGK inh = qHTS Assay to Find Inhibitors of Phosphoglycerate Kinase. AID 602233, 2012. PGK/GAPDH coupled, Kinase-Glo luminescence, 60 min. Phosphoglycerate kinase, glycosomal (Trypanosoma brucei brucei), P07378. hit rate 0.043% among 380,000. Potency, µM (titrated, usually from 57.5 µM), usual class: inhibitors; also: nearly all actives have a fitted effect of over 60% in size
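Luminescent ATP detection (Kinase-Glo Plus) follows a 60-minute room-temperature incubation, with wells lacking PGK as controls. Buffer: 100 mM TEA (pH 7.6), 5 mM MgCl2, 0.01% Tween-20. Coupling enzyme GAPDH (100 nM final) supplies unstable 1,3-BPG in-well.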
Tb PFK inh-1 = qHTS Assay to Find Inhibitors of T. brucei phosphofructokinase. ATP-dependent 6-phosphofructokinase (Trypanosoma brucei brucei), O15648. hit rate 0.17% among 330,000. T. brucei PFK, ADP-Glo luminescence. Potency, µM (highest dose often 57.5 µM), hits mostly inhibitors; also: nearly all actives have a fitted effect of over 60% in size
Target sequence (O15648 whole entry, looked up): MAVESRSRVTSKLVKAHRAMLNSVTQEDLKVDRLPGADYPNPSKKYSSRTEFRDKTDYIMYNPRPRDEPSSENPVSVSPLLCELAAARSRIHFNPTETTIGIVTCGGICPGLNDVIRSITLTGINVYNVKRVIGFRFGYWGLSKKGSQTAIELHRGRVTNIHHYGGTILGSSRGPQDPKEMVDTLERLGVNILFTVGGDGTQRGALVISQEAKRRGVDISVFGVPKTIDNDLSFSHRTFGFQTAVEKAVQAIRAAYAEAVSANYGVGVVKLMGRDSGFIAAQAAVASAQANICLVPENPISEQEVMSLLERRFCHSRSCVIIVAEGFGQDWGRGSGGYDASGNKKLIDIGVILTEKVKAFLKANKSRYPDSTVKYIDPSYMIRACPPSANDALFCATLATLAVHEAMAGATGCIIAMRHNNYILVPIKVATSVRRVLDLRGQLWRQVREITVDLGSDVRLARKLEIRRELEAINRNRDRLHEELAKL
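Compounds were pin-transferred as a titration series up to 57 uM into substrate buffer (0.5 mM F6P, 0.1 mM ATP, pH 8.0), then 1.25 nM PFK was added and reactions ran 45 min before ADP-Glo detection.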
TbPFK ATP = Tb PFK orthogonal confirmatory assay using ATP depletion (Kinase-Glo Plus) as an alternative measure of Tb PFK activity: Hit Validation. hit rate 47% among 1,100. shares compounds with Tb PFK inh-1. AID 504636, 2011. Potency, µM (highest dose often 57.5 µM). Tb PFK enzyme, ATP depletion, Kinase-Glo Plus luminescence; calls by dose curve; also: nearly all actives have a fitted effect of over 60% in size
Tb PFK inh-2 = Inhibitors of T. brucei phosphofructokinase: Hit Validation; shares compounds with Tb PFK inh-1; purified T. brucei PFK, ADP-Glo luminescence, 45 min; Potency, µM (series often up to 57.5 µM), hits mostly inhibitors; hit rate 41% among 1,100; AID 504637, 2011; also: nearly all actives have a fitted effect of over 60% in size
Numbers stand for hits; . = inactive; ? = inconclusive; / = not tested or not shown. Rows were chosen to be rich in hits. Some 0.42% of all compounds tested hit in one or more screens of this group. Unless noted, calls follow the shape of the dose curve; as a rule, active = well fitted curve in the direction sought with a large enough effect; inconclusive = small, poorly fitted or top-dose-only effect, or another doubt; inactive = no such curve, though single readings can be large; an effect the other way counts as inactive or inconclusive.

SMILES	Pin1 inh	GLS inhibitor	B2AR arrestin	BCR signal inh	Tb PGK inh	Tb PFK inh-1	TbPFK ATP	Tb PFK inh-2
Nc1ccc(O)c2c1C(=O)c1ccccc1C2=O	/	7.9µM	.	.	?	?	.	.
C#CCOC(C(=O)OCCN(C)C)(c1ccccc1)c1ccccc1	/	.	/	/	/	/	/	/
COc1cccc(NC(=S)Nc2ccc(O)cc2)c1	.	.	.	.	.	?	?	.
ClC1=C(Cl)[C@]2(Cl)[C@@H]3[C@@H]4C[C@@H]([C@H]5O[C@@H]45)[C@@H]3[C@@]1(Cl)C2(Cl)Cl	/	.	/	/	/	/	/	/
CN(C)c1ccc(NC(=O)c2ccc(Cn3cc([N+](=O)[O-])cn3)cc2)cc1	.	.	.	?	.	23.9µM	12µM	26.9µM
O=C(N/N=C/c1ccc2c(c1)OCO2)C1COc2ccccc2O1 (configuration not stated)	.	.	.	.	/	?	19µM	21µM
CCC(=O)Nc1cc(C(=O)O)ccc1S(=O)(=O)c1ccc(C)cc1	.	.	.	.	?	.	/	/
CCN1CCN(C(=S)c2ccc(Cl)cc2)CC1	.	?	.	.	.	10.7µM	7.57µM	23.9µM
C[C@H]1[C@@H]2Cc3ccc(O)cc3[C@]1(C)CCN2C	/	.	/	/	/	/	/	/
O=C(Nn1cnnc1)c1ccc(Cl)c([N+](=O)[O-])c1	.	.	.	?	.	?	.	?
CCOC(=O)c1c(-c2ccc(OC)cc2)oc2ccc(OC(=O)N(C)C)cc12	.	.	.	?	.	.	/	/
CN1CCN(S(=O)(=O)c2ccc(Cl)nc2)CC1	.	.	.	.	.	.	/	/
Cc1ccc(OCC(=O)Nc2ccc(Cl)cc2C(=O)c2ccccc2)cc1C	.	.	/	/	.	/	/	/
C[C@]12CCC3C(CCC4=CC(=O)CC[C@@H]43)C1CCC2O (some centres not stated)	/	.	/	/	/	/	/	/
CCCSc1cc(OC)c(CCN)cc1OC	/	.	/	/	/	/	/	/
COc1ccc(/C=N\NC(=O)C2COc3ccccc3O2)cc1O (configuration not stated)	.	.	.	.	.	13µM	8.5µM	12µM
O=C(Nc1cccc(C(=O)N2CCN(c3cccc(Cl)c3)CC2)c1)c1ccccc1	.	.	.	?	/	?	?	?
O=C1C=C(c2ccccc2)C(=O)N1Nc1ccccc1	.	?	.	?	.	24µM	21µM	?
COc1ccccc1OCCNC(=O)Cc1ccc(Cl)c(Cl)c1	.	.	.	.	.	?	?	?
O=c1cc(/N=C/c2coc3c(ccc4ccccc43)c2=O)[nH]c(=S)[nH]1	.	.	.	.	.	?	.	?
Oc1ccc2c3c1OC1C(O)C=CC4[C@@H](C2)NCC[C@]314 (some centres not stated)	/	.	/	/	/	/	/	/
ON=C1c2ccccc2-c2ccccc21	.	.	.	?	.	?	.	.
C/C(=C\c1ccc(N(C)C)cc1)[N+](=O)[O-]	.	.	.	?	.	?	.	?
Cc1noc(NS(=O)(=O)c2ccc(NC(=O)COc3ccc(Cl)cc3Cl)cc2)c1C	.	.	.	.	.	12µM	5.4µM	12µM
CCN(CC)CCO[C@H]1CC[C@@]2(C)C(=CC[C@@H]3[C@H]2CC[C@]2(C)C(=O)CC[C@H]32)C1	/	.	/	/	/	/	/	/
SMILES	Pin1 inh	GLS inhibitor	B2AR arrestin	BCR signal inh	Tb PGK inh	Tb PFK inh-1	TbPFK ATP	Tb PFK inh-2
O=C(CSc1ccccn1)N1CCN(c2cccc(Cl)c2)CC1	.	.	.	?	.	?	?	?
COc1cc([C@@H]2c3cc4c(cc3[C@@H](O)C3COC(=O)C32)OCO4)cc(OC)c1O (some centres not stated)	.	.	/	/	/	/	/	/
CCN1CCN(C(=S)c2ccc(OC)cc2)CC1	.	.	.	.	.	?	26.9µM	33.8µM
N#Cc1sc(NCc2cccc(Cl)c2)nc1Cl	.	.	.	.	.	?	19µM	30.1µM
O=C(NNc1nc2ccccc2s1)Nc1ccc(Cl)c(Cl)c1	.	.	.	?	.	?	?	.
O=c1c2ccccc2nc(/C=C\c2ccccc2[N+](=O)[O-])n1-c1ccccc1O	.	.	.	?	.	.	/	/
CCC(=O)Nc1ccccc1	.	.	.	?	.	.	/	/
Clc1ccc(Cn2cc(Br)cn2)cc1Cl	.	.	.	.	.	24µM	6µM	12µM
Cc1cc(OCC(=O)Nc2ccc(S(=O)(=O)N3CCN(C)CC3)cc2)ccc1Cl	.	.	.	.	.	26.9µM	?	?
O=C(c1c[nH]c2ccc(S(=O)(=O)N3CCOCC3)cc2c1=O)N1CCC2(CC1)OCCO2	.	.	.	.	.	.	/	/
Cc1ccc2c(c1)C1C[N+](C)(CC(=O)Nc3ccccc3Cl)CCC1N2C(=O)c1ccccc1Cl (configuration not stated)	.	.	.	?	.	.	/	/
CC(C)C1O/C(=N/C(=O)Nc2ccc(Cl)c(Cl)c2)NC1=O (configuration not stated)	.	.	.	?	.	9.53µM	23.9µM	26.9µM
COc1ccc(CC(=O)Nc2ccc(C#N)c(Cl)c2)cc1S(=O)(=O)N1CCOCC1	.	.	.	.	.	.	/	/
O=C(Cc1cccc(C(F)(F)F)c1)Nc1ccc(S(=O)(=O)N2CCCC2)cc1	.	.	.	.	.	?	?	?
COc1ccc(OC)c(C2=NS(=O)(=O)N(C)C(C(=O)Nc3ccc(F)cc3F)=C2)c1	.	.	.	?	.	.	/	/
CC1=NOC(=O)/C1=C\c1ccc(-c2cccc(Cl)c2)o1	.	.	?	.	.	21.3µM	6.01µM	10.7µM
Cc1cc(/C=C2\C(=O)NC(=O)N(Cc3ccccc3Cl)C2=O)c(C)n1-c1ccc(C(=O)O)cc1	.	.	.	.	?	.	/	/
COc1cc(CCN)c(OC)cc1Br	/	.	/	/	/	/	/	/
Cn1cc(C(=O)OCC(=O)N2CCCCC2)c2ccccc21	.	.	.	?	.	.	/	/
